# In PubChem BioAssay AID1159580 (chemical genetic matrix, 2015):
# The whole screen tested about 5,500 compounds, of which about 2,000 (36%) were called active. Inconclusive results (about 18%) are left out. Some of the results follow. Values without a mark were called inactive. No stated cut-off is given here; in the data, active means normalized growth mostly below about 0.91 (no sharp cut-off); inconclusive means no clear call, values can overlap the other calls; inactive means mostly above about 0.92.
# Assay: chemical genetic growth profiling, strain panel (AID 1159580);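 further: tested at 20 µM; growth read once vehicle control cultures reached saturation at 30 °C; 1 = growth at the plate median or of vehicle wells; lower values mean less growth of the strain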
# Details: S. cerevisiae deletion strains, growth OD
# [1] = locus YAL013W, strain DEP1, active compounds read low
# [2] = locus YBR229C, strain ROT2, active compounds read low
# [3] = locus YCL061C, strain MRC1, active compounds read low
# [4] = locus YDL101C, strain DUN1, active compounds read low
# [5] = locus YDR150W, strain NUM1, active compounds read low
# [6] = locus YEL061C, strain CIN8, active compounds read low
# [7] = locus YGR078C, strain PAC10, active compounds read low
# [8] = locus YHR030C, strain SLT2, active compounds read low
# [9] = locus YHR087W, strain rtc3, active compounds read low
# [10] = locus YJR043C, strain POL32, active compounds read low
# [11] = locus YJR075W, strain HOC1, active compounds read low
# [12] = locus YLR039C, strain RIC1, active compounds read low
# [13] = locus YLR058C, strain SHM2 (second series), active compounds read low
# [14] = locus YLR085C, strain ARP6, active compounds read low
# [15] = locus YLR262C, strain YPT6, active compounds read low
# [16] = locus YML094W, strain GIM5, active compounds read low
# [17] = locus YMR219W, strain ESC1, active compounds read low
# [18] = locus YMR263W, strain SAP30, active compounds read low
# [19] = locus YMR307W, strain GAS1, active compounds read low
# [20] = locus YNL153C, strain GIM3, active compounds read low
# [21] = locus YNL298W, strain CLA4 (second series), active compounds read low
# [22] = locus YNL322C, strain KRE1, active compounds read low
# [23] = locus YNR030W, strain Alg12, active compounds read low
# [24] = locus YPL055C, strain LGE1, active compounds read low
# [25] = locus YPL241C, strain CIN2, active compounds read low
# [26] = locus YPR135W, strain CTF4, active compounds read low
smiles,measurement,setting,value
Fc1cccc(Cl)c1Cn1nnc(N2CCCCC2)n1,normalized growth,[1],0.973
same,normalized growth,[2],0.96
same,normalized growth,[3],0.977
same,normalized growth,[4],0.992
same,normalized growth,[5],1.01
same,normalized growth,[6],0.966
same,normalized growth,[7],0.946
same,normalized growth,[8],0.444 (active)
same,normalized growth,[9],0.941
same,normalized growth,"locus YJL187C, strain SWE1, active compounds read low",0.969
same,normalized growth,[10],0.982
same,normalized growth,[11],0.914
same,normalized growth,[12],0.851
same,normalized growth,[13],0.969
same,normalized growth,[14],0.762 (active)
same,normalized growth,[15],0.881
same,normalized growth,[16],0.918
same,normalized growth,[17],0.962
same,normalized growth,[18],0.976
same,normalized growth,[19],0.825
same,normalized growth,[20],0.962
same,normalized growth,[21],0.984
same,normalized growth,[22],0.961
same,normalized growth,[23],0.926
same,normalized growth,[24],0.959
same,normalized growth,[25],0.909
same,normalized growth,[26],0.534 (active)
ON(Cc1c(F)cccc1Cl)Cc1c(F)cccc1Cl,normalized growth,[1],0.985
same,normalized growth,[2],1.01
same,normalized growth,[3],0.997
same,normalized growth,[4],0.978
same,normalized growth,[5],0.951
same,normalized growth,[6],1.02
same,normalized growth,[7],0.979
same,normalized growth,[8],0.989
same,normalized growth,[9],0.986
same,normalized growth,[10],1.01
same,normalized growth,[11],0.986
same,normalized growth,[12],0.816
same,normalized growth,[13],1
same,normalized growth,[14],0.987
same,normalized growth,[15],0.829
same,normalized growth,[16],1.01
same,normalized growth,[17],0.988
same,normalized growth,[18],0.992
same,normalized growth,[20],0.976
same,normalized growth,[21],1.01
same,normalized growth,[22],0.987
same,normalized growth,[23],0.993
same,normalized growth,"locus YOL006C, strain TOP1, active compounds read low",0.966
same,normalized growth,[24],1.02
same,normalized growth,[25],1
same,normalized growth,[26],0.852
COc1ccccc1NC(=O)Nc1nc(-c2cccnc2)nc2ccccc12,normalized growth,[1],1.01
same,normalized growth,"locus YAL040C, strain CLN3, active compounds read low",1.02
same,normalized growth,"locus YCL061C, strain MRC1 (second series), active compounds read low",1
same,normalized growth,"locus YDR363W, strain ESC2, active compounds read low",1.02
same,normalized growth,"locus YER002W, strain NOP16, active compounds read low",1.04
same,normalized growth,[7],0.993
same,normalized growth,"locus YGR229C, strain SMI1, active compounds read low",1.01
same,normalized growth,[18],1.01
same,normalized growth,[19],1.02
same,normalized growth,"locus YNL128W, strain TEP1, active compounds read low",0.998
same,normalized growth,"locus YNL175C, strain NOP13, active compounds read low",0.977
same,normalized growth,"locus YNL197C, strain WHI3, active compounds read low",1.01
same,normalized growth,"locus YNL224C, strain SQS1, active compounds read low",1.01
same,normalized growth,"locus YOR083W, strain WHI5 (second series), active compounds read low",1.01
same,normalized growth,[24],1.01
COc1ccccc1NC(=O)Nc1nn(C)c2cccc(OC)c12,normalized growth,"locus YAR019C, strain CDC15, active compounds read low",0.917
same,normalized growth,"locus YBL105C, strain PKC1, active compounds read low",0.918
same,normalized growth,"locus YBR135W, strain CKS1, active compounds read low",0.933
same,normalized growth,"locus YBR136W, strain MEC1, active compounds read low",0.919
same,normalized growth,"locus YBR160W, strain CDC28, active compounds read low",0.932
same,normalized growth,"locus YDL017W, strain CDC7, active compounds read low",0.924
same,normalized growth,"locus YDL028C, strain MPS1, active compounds read low",0.938
same,normalized growth,[4],0.951
same,normalized growth,"locus YDL108W, strain KIN28, active compounds read low",0.924
same,normalized growth,"locus YDL132W, strain cdc53, active compounds read low",0.925
same,normalized growth,"locus YDL214C, strain PRR2, active compounds read low",0.843
same,normalized growth,"locus YDR052C, strain DBF4, active compounds read low",0.94
same,normalized growth,"locus YDR054C, strain cdc34, active compounds read low",0.879
same,normalized growth,"locus YDR226W, strain ADK1, active compounds read low",0.938
same,normalized growth,"locus YDR477W, strain SNF1, active compounds read low",0.781
same,normalized growth,"locus YER123W, strain YCK3, active compounds read low",0.811
same,normalized growth,"locus YER133W, strain GLC7, active compounds read low",0.731
same,normalized growth,"locus YFL009W, strain cdc4, active compounds read low",0.94
same,normalized growth,"locus YFL029C, strain CAK1, active compounds read low",0.914
same,normalized growth,"locus YFR003C, strain YPI1, active compounds read low",0.924
same,normalized growth,"locus YFR019W, strain FAB1, active compounds read low",0.907
same,normalized growth,"locus YFR028C, strain CDC14, active compounds read low",0.93
same,normalized growth,"locus YGR040W, strain KSS1, active compounds read low",0.766
same,normalized growth,"locus YGR052W, strain FMP48, active compounds read low",0.845
same,normalized growth,"locus YGR092W, strain DBF2, active compounds read low",0.81
same,normalized growth,[8],0.637 (active)
same,normalized growth,"locus YHR079C, strain IRE1, active compounds read low",0.815
same,normalized growth,"locus YHR082C, strain KSP1, active compounds read low",0.843
same,normalized growth,"locus YHR205W, strain SCH9, active compounds read low",0.835
same,normalized growth,"locus YIL147C, strain SLN1, active compounds read low",0.935
same,normalized growth,"locus YJL095W, strain BCK1, active compounds read low",0.687
same,normalized growth,"locus YJL128C, strain PBS2, active compounds read low",0.953
same,normalized growth,"locus YJL157C, strain FAR1, active compounds read low",0.816
same,normalized growth,"locus YJR016C, strain ILV3, active compounds read low",0.928
same,normalized growth,"locus YJR066W, strain TOR1 (second series), active compounds read low",0.794
same,normalized growth,"locus YJR066W, strain TOR1, active compounds read low",0.775
same,normalized growth,"locus YKL048C, strain ELM1, active compounds read low",0.93
same,normalized growth,"locus YKL067W, strain YNK1, active compounds read low",0.866
same,normalized growth,"locus YKL101W, strain HSL1, active compounds read low",0.855
same,normalized growth,"locus YKL193C, strain SDS22, active compounds read low",0.914
same,normalized growth,"locus YKL203C, strain TOR2, active compounds read low",0.776
same,normalized growth,"locus YLR113W, strain HOG1, active compounds read low",0.599 (active)
same,normalized growth,"locus YLR133W, strain CKI1, active compounds read low",0.818
same,normalized growth,"locus YLR403W, strain SFP1, active compounds read low",0.649 (active)
same,normalized growth,"locus YML070W, strain DAK1, active compounds read low",0.824
same,normalized growth,"locus YMR001C, strain CDC5, active compounds read low",0.902
same,normalized growth,"locus YMR205C, strain PFK2 (second series), active compounds read low",0.863
same,normalized growth,"locus YMR277W, strain FCP1, active compounds read low",0.918
same,normalized growth,"locus YNL006W, strain LST8, active compounds read low",0.933
same,normalized growth,"locus YNL020C, strain ARK1, active compounds read low",0.818
same,normalized growth,"locus YNL161W, strain CBK1, active compounds read low",0.929
same,normalized growth,"locus YNL183C, strain NPR1, active compounds read low",0.745
same,normalized growth,"locus YNL207W, strain RIO2, active compounds read low",0.91
same,normalized growth,"locus YNL222W, strain SSU72, active compounds read low",0.929
same,normalized growth,"locus YNL307C, strain MCK1 (second series), active compounds read low",0.827
same,normalized growth,"locus YOL078W, strain AVO1, active compounds read low",0.914
same,normalized growth,"locus YOL136C, strain PFK27, active compounds read low",0.81
same,normalized growth,"locus YOR061W, strain CKA2, active compounds read low",0.866
same,normalized growth,"locus YOR119C, strain RIO1, active compounds read low",0.8
same,normalized growth,"locus YOR231W, strain MKK1, active compounds read low",0.734
same,normalized growth,"locus YOR329C, strain SCD5, active compounds read low",0.933
same,normalized growth,"locus YPL031C, strain PHO85, active compounds read low",0.724
same,normalized growth,"locus YPL153C, strain RAD53, active compounds read low",0.742
same,normalized growth,"locus YPL204W, strain HRR25, active compounds read low",0.719
same,normalized growth,"locus YPL209C, strain IPL1, active compounds read low",0.943
same,normalized growth,"locus YPL256C, strain CLN2, active compounds read low",0.73 (active)
same,normalized growth,"locus YPR025C, strain CCL1, active compounds read low",0.926
same,normalized growth,"locus YPR106W, strain ISR1, active compounds read low",0.916
same,normalized growth,"locus YPR111W, strain DBF20, active compounds read low",0.919
same,normalized growth,"strain NNK1, active compounds read low",0.908
same,normalized growth,"strain TSCII, active compounds read low",0.915
